Screening data from PubChem BioAssay.
Shown are actives, neighbours in structure and some others; about 18% of the full set was active somewhere.
TDP1 inh = blocks human tyrosyl-DNA phosphodiesterase 1; Q9NUW8; recombinant TDP1, AlphaScreen DNA substrate cleavage; Potency, µM (series often up to 130 µM), actives largely listed as inhibitors; hit rate 0.28% among 350,000; AID 485290; further: nearly all actives have a fitted effect of over 40% in size
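E. coli-derived human Tdp1, 1 nM final. Cpd preinc 15 min RT; substrate 15 nM final, 5 min RT; AS bead mix 10 ug/ml final, 10 min RT. Signal loss = tyrosine-FITC cleavage. No-enzyme wells = max signal.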
DT40 TDP1 CPT = growth inhibition of DT40 Tdp1-/-;hTDP1 cells with camptothecin (screen for TDP1 inhibitors) | chicken DT40 Tdp1-/-;hTDP1 cells + 20 nM CPT, ATP luminescence, 48 h | Potency, µM (doses to about 46.2 µM), hits mostly inhibitors | hit rate 12% among 420,000; further: nearly all actives have a fitted effect of over 55% in size
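Chicken DT40 Tdp1-/- cells complemented with human TDP1, 400 cells/well, exposed to compounds plus 20 nM camptothecin for at least 48 h at 37 C; viability read as ATP content by CellTiter-Glo luminescence.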
DT40 TDP1 no CPT = qHTS for Inhibitors of human tyrosyl-DNA phosphodiesterase 1 (TDP1): qHTS in cells in absence of CPT; AID 686978, 2013; hit rate 15% among 420,000; DT40 Tdp1-/- hTDP1 cells, no CPT, ATP luminescence, 48 h; Potency, µM (doses to about 46.2 µM), hits mostly inhibitors; further: nearly all actives have a fitted effect of over 55% in size
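Luminescent ATP content (CellTiter-Glo) served as the growth readout. Knockout chicken DT40 cells expressing human TDP1 were exposed to compounds without camptothecin for a minimum 48 hr at 37 °C.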
GCN5L2 inh = blocks human GCN5L2 histone acetyltransferase | Q92830 | GCN5L2 HAT assay, ThioGlo1 CoA-SH fluorescence | Potency, µM (series often up to 58.9 µM), usual class: inhibitors | hit rate 0.21% among 390,000
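Compounds, pin-transferred from DMSO stocks, meet 20nM GCN5L2 for 15 min before the reaction begins with H3(1-25) peptide (75uM) and acetyl-CoA (70uM). Thiol-reactive ThioGlo1 reports CoA release over 20 min at room temperature.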
VDR inhibitor = blocks the human vitamin D receptor; P11473; VDR-SRC2-3 peptide fluorescence polarization, 2 h; Potency, µM, actives largely listed as inhibitors; hit rate 0.93% among 400,000; AID 504847
Target sequence (P11473 whole entry, looked up): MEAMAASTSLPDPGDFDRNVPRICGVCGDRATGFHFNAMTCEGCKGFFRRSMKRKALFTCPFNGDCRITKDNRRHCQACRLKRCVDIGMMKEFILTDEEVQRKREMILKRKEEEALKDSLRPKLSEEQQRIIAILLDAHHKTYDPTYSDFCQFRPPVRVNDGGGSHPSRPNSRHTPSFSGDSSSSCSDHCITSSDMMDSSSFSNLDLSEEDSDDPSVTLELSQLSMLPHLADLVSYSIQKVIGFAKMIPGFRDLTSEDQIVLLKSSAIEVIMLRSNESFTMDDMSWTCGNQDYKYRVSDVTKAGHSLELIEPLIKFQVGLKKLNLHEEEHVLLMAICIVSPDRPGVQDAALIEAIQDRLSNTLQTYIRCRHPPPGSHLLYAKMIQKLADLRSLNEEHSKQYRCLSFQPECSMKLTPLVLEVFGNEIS
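Inhibition of the VDR/SRC2-3 peptide interaction is quantified by fluorescence polarization. Compounds (23 nl, pintool) incubate with the reagents for 2 hours at ambient room temperature.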
PLK1 PBD inh = PLK1 (human) polo-box domain binding inhibition | Plk1 PBD binding of FITC phosphopeptide, fluorescence polarization | Potency, µM, hits mostly inhibitors | hit rate 2.8% among 360,000 | AID 720504; further: series mostly up to about 57 µM; nearly all actives have a fitted effect of over 65% in size
Hits are given with their value. The call rests on the fitted dose curve; in most records, active means well fitted curve in the direction sought with a large enough effect; inconclusive means small, poorly fitted or top-dose-only effect, or another doubt; inactive means no such curve, though single readings can be large; an effect the other way counts as inactive or inconclusive.

Results for O=C(Nc1cccc(C(F)(F)F)c1)c1ccco1 ?
TDP1 inh: inactive; DT40 TDP1 CPT: inactive; DT40 TDP1 no CPT: inactive; GCN5L2 inh: inactive; VDR inhibitor: inactive; PLK1 PBD inh: inactive

How did CC(C)CN(CCCNC(=O)c1cc(-c2ccc(Br)s2)nc2ccccc12)CC(C)C do in these assays?
TDP1 inh: inactive; DT40 TDP1 CPT: inconclusive; DT40 TDP1 no CPT: inactive; GCN5L2 inh: inactive; VDR inhibitor: inactive

Results for COc1ccc(/C=C/C(=O)Nc2ccc3nc4n(c(=O)c3c2)CCCC4)cc1OC ?
TDP1 inh: inactive; DT40 TDP1 CPT: inactive; DT40 TDP1 no CPT: inactive; GCN5L2 inh: inactive; VDR inhibitor: inactive; PLK1 PBD inh: inactive

How did OC(c1ccc(F)c(F)c1)c1nc(-c2csc3ccccc23)cs1 (stereo not drawn) do in these assays?
DT40 TDP1 CPT: 23µM; DT40 TDP1 no CPT: inconclusive; PLK1 PBD inh: inactive

Results for COc1cccc(C(=O)Nc2ccc3c(cc2=O)[C@@H](NC(C)=O)CCc2cc(OC)c(OC)c(OC)c2-3)c1 ?
DT40 TDP1 CPT: 6.51µM; DT40 TDP1 no CPT: 2.91µM; GCN5L2 inh: inconclusive; VDR inhibitor: inactive; PLK1 PBD inh: inactive

How did CCOC(=O)c1c(C)[nH]c(CCC(=O)Nc2ccccc2C(=O)OC)c1C do in these assays?
TDP1 inh: inactive; DT40 TDP1 CPT: inconclusive; DT40 TDP1 no CPT: 23µM; GCN5L2 inh: inactive; VDR inhibitor: inactive

Results for Cc1cccc(NC(=O)C(=O)NCC2CCCN2S(=O)(=O)c2cccs2)c1 (stereo not drawn) ?
DT40 TDP1 CPT: 13µM; DT40 TDP1 no CPT: 8.2µM; PLK1 PBD inh: inactive

What do the screens show for `COc1ccc(CCNC(=O)COC(=O)Cc2c[nH]c3ccccc23)cc1OC`?
TDP1 inh: inactive; DT40 TDP1 CPT: inconclusive; DT40 TDP1 no CPT: inactive; GCN5L2 inh: inactive; VDR inhibitor: inactive; PLK1 PBD inh: inactive

What do the screens show for `COc1ccc(S(=O)(=O)N2CCOCC2)cc1NC(=O)c1ccc(OC(F)F)cc1`?
TDP1 inh: inactive; DT40 TDP1 CPT: inconclusive; DT40 TDP1 no CPT: inconclusive; GCN5L2 inh: inactive; VDR inhibitor: inactive; PLK1 PBD inh: inactive

What do the screens show for `COc1cccc(C(=O)Nc2ccc(-c3nc4ccccc4s3)cc2Cl)c1`?
TDP1 inh: inactive; DT40 TDP1 CPT: inconclusive; DT40 TDP1 no CPT: inconclusive; GCN5L2 inh: inactive; VDR inhibitor: inactive

What do the screens show for `Cc1ccc(S(=O)(=O)NCCCNS(=O)(=O)c2ccccc2)cc1`?
DT40 TDP1 CPT: inactive; DT40 TDP1 no CPT: inactive; GCN5L2 inh: inactive; VDR inhibitor: inactive; PLK1 PBD inh: inactive

Results for CCOc1cccc2cc(C(=O)NCc3ccc(OC)cc3)c(=N)oc12 ?
TDP1 inh: inactive; DT40 TDP1 CPT: 25.9µM; DT40 TDP1 no CPT: inconclusive; GCN5L2 inh: inactive; VDR inhibitor: inactive; PLK1 PBD inh: inactive

Results for COc1ccc(OC)c(C2=Nn3c(nnc3-c3cccc(OC(C)C)c3)SC2)c1 ?
TDP1 inh: inactive; DT40 TDP1 CPT: 13µM; DT40 TDP1 no CPT: 11.6µM; GCN5L2 inh: inactive; VDR inhibitor: inactive; PLK1 PBD inh: inactive

Results for COc1cccc(-c2ccc3c(N)c(C(=O)c4ccc(F)cc4)sc3n2)c1 ?
DT40 TDP1 CPT: inconclusive; DT40 TDP1 no CPT: inconclusive; GCN5L2 inh: inactive; VDR inhibitor: inactive

Results for O=C(O)CCC(=O)N1N=C(c2ccc(Br)cc2)CC1c1cccc(Br)c1 (stereo not drawn) ?
TDP1 inh: inactive; DT40 TDP1 CPT: inconclusive; DT40 TDP1 no CPT: inactive; GCN5L2 inh: inactive; VDR inhibitor: inactive; PLK1 PBD inh: inactive

What do the screens show for `COc1ccc(-c2cnc3c(NC=O)cc(-c4ccc(S(C)(=O)=O)cc4)cn23)cc1OC`?
DT40 TDP1 CPT: 2.9µM; DT40 TDP1 no CPT: 2.9µM; PLK1 PBD inh: inactive

What do the screens show for `COc1ccc(OC)c(CN2C(=O)c3ccccc3C2c2nnnn2C2CCCC2)c1` (stereo not drawn)?
DT40 TDP1 CPT: inconclusive; DT40 TDP1 no CPT: 16.4µM; PLK1 PBD inh: inactive

Results for COC(=O)C[C@H]1c2cc(C(F)(F)F)ccc2S(=O)(=O)N1C(C)C ?
DT40 TDP1 CPT: inactive; DT40 TDP1 no CPT: inconclusive

What do the screens show for `Cc1nn(-c2ccccc2)c(C)c1NC(=O)COc1ccc(C#N)cc1`?
TDP1 inh: inactive; DT40 TDP1 CPT: inconclusive; DT40 TDP1 no CPT: 12µM; GCN5L2 inh: inactive; VDR inhibitor: inactive; PLK1 PBD inh: inactive

How did Cc1c(C(=O)OCCOc2ccccc2)[nH]c2c1C(=O)CCC2 do in these assays?
TDP1 inh: inactive; DT40 TDP1 CPT: 15µM; DT40 TDP1 no CPT: 23µM; GCN5L2 inh: inconclusive; VDR inhibitor: inactive; PLK1 PBD inh: inactive

How did C[C@H](NC(=O)N1CCn2c1nc1ccccc12)C(=O)N1CCCCC1 do in these assays?
TDP1 inh: inactive; DT40 TDP1 CPT: 16µM; DT40 TDP1 no CPT: inconclusive; GCN5L2 inh: inactive; VDR inhibitor: inconclusive; PLK1 PBD inh: 8.4µM

What do the screens show for `CC(NC(=O)COC(=O)/C(=C/c1cccs1)c1cccs1)c1ccccc1` (stereo not drawn)?
TDP1 inh: inactive; DT40 TDP1 CPT: inconclusive; DT40 TDP1 no CPT: 18.4µM; GCN5L2 inh: inactive; VDR inhibitor: inactive; PLK1 PBD inh: inactive

How did COc1ccc(CCn2c3c(c(=O)[nH]c2=S)CN(c2ccccc2)CN3)cc1OC do in these assays?
TDP1 inh: inactive; DT40 TDP1 CPT: inconclusive; DT40 TDP1 no CPT: inconclusive; VDR inhibitor: inactive

How did Cc1ccc(S(=O)(=O)N(CC(=O)NCc2ccc(F)cc2)C(=O)N2CCN(C)CC2)cc1 do in these assays?
TDP1 inh: inactive; DT40 TDP1 CPT: inactive; DT40 TDP1 no CPT: inactive; GCN5L2 inh: inactive; VDR inhibitor: inactive; PLK1 PBD inh: inactive

Results for CCN(CC)c1ccc(N=Nc2ccc(S(=O)(=O)N(C)C)cc2)c(S(=O)(=O)NCC[n+]2ccccc2)c1 ?
DT40 TDP1 CPT: inactive; DT40 TDP1 no CPT: inactive

How did OC1C2COC(O2)[C@H](O)C1O (stereo partly drawn) do in these assays?
TDP1 inh: inactive; DT40 TDP1 CPT: inactive; DT40 TDP1 no CPT: inactive; GCN5L2 inh: inactive; VDR inhibitor: inactive

What do the screens show for `O=C(Cc1cccc2ccccc12)Nc1ccc(-c2cc3ccccc3oc2=O)cc1`?
TDP1 inh: inactive; DT40 TDP1 CPT: inconclusive; DT40 TDP1 no CPT: inconclusive; GCN5L2 inh: inconclusive; VDR inhibitor: inactive; PLK1 PBD inh: inactive

Results for CCC1(C2CCN(C(=O)c3ccccc3Cl)CC2)NC(=O)N(CCc2scnc2C)C1=O (stereo not drawn) ?
DT40 TDP1 CPT: inactive; DT40 TDP1 no CPT: inactive
